Shown are actives, neighbours in structure and some others; about 32% of the full set was active somewhere.
CYP2C19 activ – activators of human cytochrome P450 2C19 | 96,000 tested, under 10 active | recombinant CYP2C19, luciferin-H EGE luminescence; hits give high values; 0 = fully inhibited enzyme, 1 = untreated enzyme | P33261 | AID 1025 | activation factor at 5 µM;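 active = activation factor of at least 2 at 5 µM in the primary screen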;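 also: 0 = wells with 2.5 mM tranylcypromine and 1 = vehicle-only wells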
CYP2C9 act – CYP2C9 (human) activation | AID 1024 | activation factor at 5 µM | 96,000 tested, 1.4% active | recombinant CYP2C9, luciferin-H conversion, luminescence; hits give high values; factor 1 = untreated enzyme, 0 = blocked;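 active = activation factor of 2 or more for CYP2C9 at a 5 µM dose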;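 also: 0 = sulfaphenazole-blocked wells and 1 = vehicle-only wells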
Target sequence (P11712 whole entry, looked up): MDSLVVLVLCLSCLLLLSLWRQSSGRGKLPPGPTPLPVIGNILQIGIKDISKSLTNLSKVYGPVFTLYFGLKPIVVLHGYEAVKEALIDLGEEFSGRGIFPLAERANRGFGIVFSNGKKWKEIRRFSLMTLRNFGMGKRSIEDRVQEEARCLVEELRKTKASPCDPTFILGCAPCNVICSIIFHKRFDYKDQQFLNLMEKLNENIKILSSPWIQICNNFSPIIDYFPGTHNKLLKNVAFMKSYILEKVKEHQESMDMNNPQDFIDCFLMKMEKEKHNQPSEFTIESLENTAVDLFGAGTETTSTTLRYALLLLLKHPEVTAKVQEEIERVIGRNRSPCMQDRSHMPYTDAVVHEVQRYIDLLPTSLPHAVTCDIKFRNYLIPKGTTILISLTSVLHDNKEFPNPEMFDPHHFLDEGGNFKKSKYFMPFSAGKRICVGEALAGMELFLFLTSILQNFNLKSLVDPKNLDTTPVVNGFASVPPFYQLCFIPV
CYP2C19 inhib – human CYP2C19 inhibition; 96,000 tested, 21% active; CYP2C19 Supersomes, luciferin-H EGE luminescence, 30 min; AID 778; inhibition, % at 5 µM;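 active = CYP2C19 inhibition above a set limit at 5 µM in the primary screen, cut at about 50% in these data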;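 also: plate controls were negative control wells for no effect and 2.5 mM tranylcypromine positive control for full effect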
PostGolgi yeast – growth inhibition of a yeast mutant, post-Golgi transport screen; 98,000 tested, 0.9% active; inhibition, % at 10 µM; AID 739; post-Golgi transport phenotypic cell assay;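 also: yeast cells grown in 1536-well plates; yeast grown about 18 h at 30C before absorbance read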
PostGolgi ctrl – yeast control strain growth, post-Golgi counter-screen; efflux-deficient yeast background strain, growth absorbance A615, 16 h; inhibition, % at 10 µM; 98,000 tested, 5% active; AID 738
CYP2C9 inhib – inhibitors of human CYP2C9; CYP2C9 Supersomes, luciferin-H conversion, luminescence; 96,000 tested, 20% active; AID 777; inhibition, % at 5 µM;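 active = blocking of liver enzyme CYP2C9 beyond about 50% at 5 µM, limit read from the data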
Starred values were filed as active, the others as inactive; / = no result given. Rule as the data show it, unless noted: active = inhibition above about 30%; inactive = the rest.

SMILES | CYP2C19 activ | CYP2C9 act | CYP2C19 inhib | PostGolgi yeast | PostGolgi ctrl | CYP2C9 inhib
CCOC(=O)N1CCN(S(=O)(=O)c2ccc(OCC(=O)OC)c(Cl)c2)CC1 | 0.9 | 1.1 | 7 | -5 | 18 | -6
COc1cccc(CN(Cc2cccnc2)S(=O)(=O)c2ccc(-n3cnnn3)c(C)c2)c1 | 0.4 | 0.8 | 60* | 7 | -2 | 17
O=C(O)CC(=O)Nc1cc(Cl)ccc1O | 1 | 0.8 | -1 | 16 | 8 | 15
O=C(Nc1sc2c(c1C(=O)NC1CC1)CCCCCC2)c1ccco1 | 0.9 | 0.7 | 10 | 16 | 57* | 33
Cc1cc2ncn(/N=C/c3ccc([N+](=O)[O-])o3)c2cc1C | 0.9 | 0.7 | 12 | 7 | 52* | 34
COc1ccc(S(=O)(=O)N2CCCN(CC(=O)Nc3cc(NC(C)=O)ccc3OC)CC2)cc1 | 0.8 | 0.6 | 17 | 0 | 7 | 37
COc1ccc(CCNS(=O)(=O)c2cccc(F)c2)cc1OC | 0.5 | 0.5 | 51* | 18 | -3 | 51*
CO/N=C/NC(=O)NOCc1c(Cl)cccc1Cl | 0.9 | 1 | 10 | 0 | 32* | -4
CCOC(=O)CC(C#N)c1cn(C)c2ccccc12 (stereo not given) | 0.1 | 3.5* | 88* | -5 | 5 | -249
O=C(NCc1ccc2c(c1)OCO2)C1CCCN1C(=O)Nc1cccc(F)c1 (stereo not given) | / | / | / | 2 | 11 | /
O=C(CN(CC1CCCO1)C(=O)CNS(=O)(=O)c1ccc(Cl)cc1)NCCc1ccccc1 (stereo not given) | 0.8 | 0.8 | 25 | 8 | -3 | 17
O=C(CN(C(=O)CCC(=O)Nc1ccccn1)c1ccc2c(c1)OCO2)NCc1ccco1 | 0.5 | 0.7 | 49 | 9 | 1 | 31
Cc1ccc(NS(=O)(=O)c2cccc(C(=O)n3ncc(C#N)c3N)c2)c(C)c1 | 0.7 | 0.5 | 27 | -1 | 15 | 51*
Clc1ccccc1OCCn1ccnc1 | 0.3 | 0.3 | 66* | -18 | -4 | 74*
COc1ccc(Cn2nnnc2C(c2ccccc2Cl)N2CCN(C)CC2)cc1 (stereo not given) | 0.7 | 0.8 | 35 | 11 | 4 | 16
O=C(O)CC1Sc2nc3ccccc3n2C1=O (stereo not given) | 1 | 1 | 0 | 1 | -1 | -5
CCNc1cc(N2CCN(S(=O)(=O)c3ccc4c(c3)CCCC4)CC2)ccc1[N+](=O)[O-] | 0.5 | 0.7 | 54* | -4 | -4 | 33
Cc1ccc(S(=O)(=O)N/N=C/c2ccc(C(=O)O)cc2)cc1 | 1.1 | 1.1 | -11 | -1 | 1 | -12
O=C(CCC(=O)OCC(=O)c1cccc([N+](=O)[O-])c1)Nc1ccccc1Cl | 1.1 | 1.2 | -7 | 21 | 2 | -16
CC(=O)c1c(C)cc(C)c(CSc2nnc(-c3ccco3)o2)c1C | 0.5 | 0.5 | 45 | -21 | 17 | 51*
O=C(NC1=NCCS1)c1cc(-c2ccccc2)nn1-c1ccccc1 | 1.2 | 1.1 | -17 | / | / | -14
COc1ccc(N2CCN(C(CNC(=O)c3cccc(Cl)c3)c3cccnc3)CC2)cc1 (stereo not given) | 0.7 | 0.4 | 34 | 13 | 4 | 56*
COC(=O)c1ccccc1S(=O)(=O)N(Cc1cc2cc3c(cc2[nH]c1=O)OCO3)C1CCCCC1 | 0.8 | 0.5 | 23 | -3 | 6 | 47
O=C(NCCOc1ccccc1)c1cc2ccccc2o1 | 0.5 | 0.9 | 48 | -9 | 20 | 12
Cc1onc(-c2ccccc2Cl)c1C(=O)OCC(=O)N1CCCc2ccccc21 | 0.1 | 0 | 94* | -2 | 4 | 96*
SMILES | CYP2C19 activ | CYP2C9 act | CYP2C19 inhib | PostGolgi yeast | PostGolgi ctrl | CYP2C9 inhib
CCc1c(C)nc2ncnn2c1N1CCC(C(=O)Nc2ccc(C)cc2)CC1 | 0.7 | 0.4 | 29 | 25 | 1 | 59*
O=C(Nc1ccc(S(=O)(=O)Nc2nccs2)cc1)C1CCCCC1 | 1.2 | 1 | -16 | -2 | 5 | 1
CC(C)(C)C1CCC(=NNc2ncc(C(F)(F)F)cc2Cl)CC1 (stereo not given) | 0.6 | 0.8 | 40 | -1 | 5 | 19
Cc1cccc(CCNS(=O)(=O)c2ccc3c(c2)n(C)c(=O)c(=O)n3C)c1 | 1 | 0.6 | -5 | -10 | 14 | 44
Cc1cc(C(=O)NCCCN2CCOCC2)n(-c2ccccc2)n1 | 1 | 0.9 | 2 | 4 | -2 | 14
O=C(OCC(=O)N1CCN(C(=O)c2ccco2)CC1)c1cc(-c2ccc(Cl)c(Cl)c2Cl)nc2ccccc12 | 0.6 | 0.3 | 40 | 8 | 26 | 69*
Cc1nn(CC(=O)Nc2sc3c(c2C#N)CCC(C(C)(C)C)C3)c(C)c1[N+](=O)[O-] (stereo not given) | 0.9 | 0.5 | 8 | 4 | 35* | 48
C#CCOC(=O)c1ccccc1C(=O)n1nnc2ccccc21 | 0.1 | 0.3 | 88* | 5 | 10 | 66*
C#CCOC(=O)c1ccccc1C(=O)OCC#C | 0.5 | 0.8 | 47 | 8 | -4 | 23
O=C(NCCCN1CCCC1)c1ccc(CSCc2cccc(Cl)c2)o1 | 0.9 | 1 | 10 | 0 | 13 | 1
COc1cccc(NC(=O)CSc2nnc(-c3ccoc3C)n2-c2ccccc2)c1 | 0.7 | 0.4 | 33 | 5 | 12 | 59*
O=c1c2ccccc2nnn1Cc1ccccn1 | 1 | 1.1 | -3 | -4 | -6 | -10
CC1(C)Cc2c(C#N)c(NCC3CCCO3)nc(-c3ccco3)c2CO1 (stereo not given) | 0.9 | 0.5 | 13 | 2 | 16 | 54*
COC(=O)c1cc(NC(=O)CN2C(=O)CSC2=O)ccc1Cl | 0.6 | 0.3 | 38 | 1 | 5 | 69*
O=C(Nc1nnc(SCC(=O)N2CCOCC2)s1)c1ccccc1Cl | 1 | 1 | 4 | 7 | 13 | 1
COc1ccccc1Nc1nc(N)nc(CSc2nncn2C)n1 | 1 | 1.1 | 3 | 20 | 12 | -9
Nc1nnc(COc2ccc(Br)cc2Br)s1 | 0.3 | 0.9 | 71* | 8 | 3 | 6
CCN(CC(=O)N1CCc2ccccc2C1)S(=O)(=O)c1ccc2ccccc2c1 | 0.6 | 2.4* | 39 | 5 | 25 | -143
Cc1ccc2c(c1C)NC(C)CC2C (stereo not given) | 1.1 | 1.2 | -14 | 7 | 0 | -19
c1ccc(N2CC[N+]3(CCCC3)CC2)nc1 | 1.1 | 1.1 | -15 | -4 | 0 | -13
Cc1cc(=S)[nH]c2c(C)cccc12 | 0.8 | 1.7 | 18 | 7 | -1 | -67
CCN(C#N)c1nc(NC(C)C)nc(NC(C)C)n1 | 0.7 | 0.3 | 33 | -6 | 7 | 73*
Cn1c(=O)cc(OCC(=O)Nc2ccccn2)c2ccccc21 | 0.5 | 0.7 | 53* | -2 | 10 | 35
CCOc1ccc(-c2cc(CCCC(=O)NCCc3ccccc3)no2)cc1 | 0.6 | 0.5 | 42 | -4 | 10 | 50*
CSc1nc2nccc(-c3ccc(Cl)cc3)n2n1 | 1 | 1.1 | -3 | -1 | 40* | -12
